We go through 40 molecules from PubChem BioAssay (NCATS).

Several values for one entry are separate records, joined by “and”; a condition that tells them apart may be missing. Equal entries are not always repeated. Results filed as inconclusive are left out. Activity calls are given as the source filed them. The call rests on the fitted dose curve; in most records, active means well fitted inhibition curve with a large enough effect; inconclusive means small, poorly fitted or top-dose-only effect; inactive means flat fitted curve, though single readings scatter.
On the % scale 0 is the no-effect control and ±100 the full control effect.

The test system of this assay is KB-3-1. Briefly: Cytotoxic Profiling of Annotated Libraries Using Quantitative High-Throughput Screening (AID 1296008). Further: nearly all actives have a fitted effect of over 60% in size. Particulars: Five cell lines viability, CellTiter-Glo ATP luminescence, 48-72 h; max response: stronger effect = lower value. An excerpt:
Cell-based phenotypic screening is a commonly used approach to discover biological pathways, novel drug targets, chemical probes and high-quality hit-to-lead molecules. Many hits identified from high-throughput screening campaign are ruled out through a series of follow-up potency, selectivity/specificity, and cytotoxicity assays. Prioritization of molecules with little or no cytotoxicity for a more in-depth downstream evaluation influence the future direction of projects, so cytotoxicity profiling of the screening libraries at early stage is essential for increasing the likelihood of candidate success. […] For the annotated library, we also examined the primary targets and mechanistic pathways regularly associated with cell death. To our knowledge, this is the first study to use high-throughput screening to profile large libraries for cytotoxicity assessment in both normal and cancer cell lines. In summary, the results generated here constitutes a valuable resource for the scientific community and provides insight on identifying cytotoxic compounds with particular mechanisms of action, and prioritizing compounds with suitable cytotoxicity profile for further evaluation.
A pintool (Kalypsys) was used to transfer 23 nL of compound solution to the 1536-well assay plates. After 48 or 72 hr incubation at 37 degree Celsius, 5% CO2 and 95% humidity, 2.5 uL of CellTiter-Glo (Promega) was dispensed into each well using a dispenser (Aspect Automation, St. Paul, MN) with solenoid valves (Lee Valves, Westbrook CT). Plates were left at room temperature for 10 min before imaging the ATP-coupled luminescence using a ViewLux microplate imager (PerkinElmer, Waltham, MA).
In the case of `CCCCN=C(N)N=C(N)N`, the max response was 1.99% (inactive).

`CC(=C(CCOC(=O)C(C)C)SSC(CCOC(=O)C(C)C)=C(C)N(C=O)Cc1cnc(C)nc1N)N(C=O)Cc1cnc(C)nc1N`: the max response was 1.98% (inactive).

Take `CC(C)[N+](C)(C)CC(O)COc1cccc2ccccc12` (stereo not given): the max response was -4.04% (inactive).

As to `CC1(COc2ccc(CC3SC(=O)NC3=O)cc2)CCCCC1` (stereo not given), the max response is -1.45% (inactive).

For `CN1CCN(c2c(F)cc3c(=O)c(C(=O)O)cn4c3c2SCC4)CC1`, the max response was -15.8% (inactive).

Take `CC(=O)NC(=O)c1ccccc1O`: the max response is -3.04% (inactive).

For the molecule `CCCCCCCCCCCCSCCOCCO`, the max response was 1.68% (inactive).

For `CCC(C(=O)OCCOCCN(CC)CC)c1ccccc1` (stereo not given), the max response is 16.3% (inactive).

For the molecule `CN(C)CCOC(c1ccc(Cl)cc1)c1ccccn1` (stereo not given), the max response was 10.7% (inactive).

As to `CCOC(=O)[C@H](CCc1ccccc1)N[C@@H](C)C(=O)N1[C@H](C(=O)O)C[C@H]2CCCC[C@@H]21`, the max response was 8% (inactive) and -12.5% (inactive).

For `O=C(Oc1cccc2cccnc12)c1ccccc1`, the max response was 6.72% (inactive).

As to `CN(C)C(=O)Nc1ccc(Cl)c(Cl)c1`, the max response was -25.2% (inactive).

On to `CCN(CC)CCOc1ccccc1C(=O)CCc1ccccc1`, for which the max response was -2.43% (inactive).

As to `COc1ccc(S(=O)(=O)N2c3ccc(Cl)cc3[C@@](O)(c3ccccc3Cl)[C@H]2C(=O)N2CCC[C@@H]2C(N)=O)cc1OC`, the max response is -5.62% (inactive).

For the molecule `CC(C)Nc1cccnc1N1CCN(C(=O)c2cc3cc(NS(C)(=O)=O)ccc3[nH]2)CC1`, the max response is -4.88% (inactive).

Consider `CN1CCN(CCC(=O)N2c3ccccc3Sc3ccc(C(F)(F)F)cc32)CC1`, for which the max response was 5.81% (inactive).

For `C[C@]12CCC(=O)C=C1C=C[C@@H]1[C@@H]2CC[C@@]2(C)[C@H]1CC[C@@]21CCC(=O)O1`, the max response was -4.54% (inactive).

As to `NS(=O)(=O)Cc1noc2ccccc12`, the max response was 2.97% (inactive).

Take `CC(=O)Nc1ccc(S(=O)(=O)Nc2ccc([N+](=O)[O-])cc2)cc1`: the max response is 15% (inactive).

For the molecule `CCc1ccc(C(=O)C(C)CN2CCCCC2)cc1` (stereo not given), the max response is -1.02% (inactive).

With `CC(=O)Nc1ncc([N+](=O)[O-])s1`, the max response is 1.85% (inactive).

Turning to `CCCN(CCc1cccs1)[C@H]1CCc2c(O)cccc2C1`, the max response is 5.8% (inactive).

Consider `CC(=O)O[C@H]1C[C@@H]2CC[C@@H]3[C@H](CC[C@@]4(C)[C@H]3C[C@H]([N+]3(C)CCCCC3)[C@@H]4OC(C)=O)[C@@]2(C)C[C@@H]1N1CCCCC1`, for which the max response was -0.262% (inactive).

Regarding `CN(C)CCN1C(=O)c2ccccc2N(C)c2ccccc21`, the max response was 3.06% (inactive).

Regarding `Nc1nc(Cl)nc2c1ncn2[C@@H]1O[C@H](CO)[C@@H](O)[C@@H]1F`, the max response is 2.36% (inactive).

With `O=C(CN1CCN(Cc2ccc3c(c2)OCO3)CC1)N1c2ccccc2Sc2ccccc21`, the max response was 6.91% (inactive).

On to `CCCCOC(=O)CC(CC(=O)OCCCC)(OC(C)=O)C(=O)OCCCC`, for which the max response was 0.604% (inactive).

Regarding `CCCCC(CC)COC(=O)c1ccc(N(C)C)cc1` (stereo not given), the max response is 0.633% (inactive).

`O=S(c1cc(Cl)cc(Cl)c1O)c1cc(Cl)cc(Cl)c1O`: the max response is -2.92% (inactive).

As to `O=C1c2cccc3c2[C@H](CCC3)CN1[C@@H]1CN2CCC1CC2`, the max response was -11.9% (inactive).

In the case of `NCCNC(=O)c1ccc(Cl)cn1`, the max response is -16.4% (inactive).

For the molecule `O=C(CCCN1CC=C(n2c(=O)[nH]c3ccccc32)CC1)c1ccc(F)cc1`, the max response is 3.95% (inactive) and 1.87% (inactive).

Regarding `OCCOCCN1CCN(C2=Nc3ccccc3Sc3ccccc32)CC1`, the max response was -2.1% (inactive).

Regarding `COc1ccc(-c2cc(C(F)F)nn2-c2ccc(S(N)(=O)=O)cc2)cc1F`, the max response was 15.2% (inactive).

In the case of `CCN(CC)CCOC(=O)C1(c2ccccc2)CCCC1`, the max response was 1.37% (inactive).

With `OC(C#CCN1CCCC1)(c1ccccc1)c1ccccc1`, the max response is 0.398% (inactive).

On to `Cc1ccc(-c2ncc(Cl)cc2-c2ccc(S(C)(=O)=O)cc2)cn1`, for which the max response was -5.38% (inactive).

In the case of `Oc1ccccc1C=NCc1ccccc1`, the max response was -4.65% (inactive).

Turning to `CCc1cc(Cl)c(OC)c(C(=O)NC[C@@H]2CCCN2CC)c1O`, the max response was -11.4% (inactive) and -0.677% (inactive) and -21.5% (inactive).

Consider `Cc1ncc(CO)c(C=O)c1O`, for which the max response was 3.7% (inactive).
